Laboratory results published in PubChem BioAssay (NCI).
About 79,000 compounds went through this panel and 15% of them were active in at least one assay; those are over-represented in the sample as a whole. No stated cut-off is given here; in the data, active means growth inhibition above about 70%; inactive means the rest.

Experiments:
[1] = NCI Yeast Anticancer Drug Screen. Data for the rad50 strain (AID 155);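 further: 0% = growth of vehicle-only cultures of the same strain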; conditions: S. cerevisiae rad50 strain growth inhibition; at 50.0 µM; active compounds read high
How it was run: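 Inhibition values express reduced yeast growth in compound-treated cultures relative to vehicle-treated controls.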

[2] = NCI Yeast Anticancer Drug Screen. Data for the mec2-1 strain (AID 157); conditions: S. cerevisiae mec2-1 strain, at 50.0 µM, active compounds read high
How it was run: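 Readout is yeast growth inhibition, normalised to vehicle-treated controls, in the mec2-1 strain exposed to compound.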

[3] = NCI Yeast Anticancer Drug Screen. Data for the sgs1 mgt1 strain (AID 161);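 further: 0% = growth of cultures given vehicle only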; conditions: S. cerevisiae sgs1 mgt1 strain, at 50.0 µM, active compounds read high
How it was run: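 Yeast cells carrying a defined DNA-repair defect were exposed to test compounds. Growth inhibition was measured relative to vehicle-treated controls.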

[4] = NCI Yeast Anticancer Drug Screen. Data for the cln2 rad14 strain (AID 165);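 further: 0% = growth equal to vehicle treated cultures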; conditions: S. cerevisiae cln2 rad14 strain, at 50.0 µM, active compounds read high
How it was run: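 Relative to vehicle controls, growth inhibition of compound-treated cln2 rad14 yeast was recorded.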

[5] = NCI Yeast Anticancer Drug Screen. Data for the bub3 strain (AID 167); conditions: S. cerevisiae bub3 mutant strain, at 50.0 µM, active compounds read high
How it was run: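 Steps: expose the mutant yeast strain to compound; grow alongside vehicle-treated cultures; measure growth; express inhibition against the vehicle cultures.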

[6] = NCI Yeast Anticancer Drug Screen. Data for the mlh1 rad18 strain (AID 175); conditions: S. cerevisiae mlh1 rad18 strain growth inhibition; at 50.0 µM; active compounds read high
How it was run: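 Test agents were incubated with a yeast strain of defined genotype (DNA damage repair defect). Inhibition of growth was derived by comparison with vehicle-exposed cultures.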

Measured: growth inhibition

NC(=O)c1ncn(C2CCC(CP(=O)(O)O)C2)c1N (centres undefined)
inactive: [1] -7.45% | [2] -14.1% | [3] -9.55% | [4] -28.4% | [5] -7% | [6] 5.8%

CCCCCCCCCCCCOc1ccccn1
inactive: [1] -11.2% | [2] -33.6% | [3] -7.65% | [4] -7.45% | [5] -11.6% | [6] -4.55%

CCN(CC)CCN1C(=O)C(=O)N(c2cccc3ccccc23)C1=O
inactive: [1] -26.9% | [2] -15.7% | [3] -14.9% | [4] -14.2% | [5] -31.9% | [6] -10.2%

Nc1ncnc2nc(-c3ccc(C(=O)c4cccc([N+](=O)[O-])c4)cc3)[nH]c12
inactive: [1] 1.85% | [2] 6.35% | [3] -7.5% | [4] -5.4% | [5] 14.6% | [6] -13.2%

Nc1ccc2cccc(O)c2c1
inactive: [1] 44.1% | [2] 24.2% | [3] 12.9% | [4] -9.4% | [5] 34.2% | [6] 32.4%

ClCc1c(Cl)c(Cl)c(CCl)c(Cl)c1Cl
inactive: [1] 2.75% | [2] -10.9% | [3] 3.1% | [4] 20.6% | [5] 12.6% | [6] -10.1%

OCC(O)C(O)C(O)C(SCc1ccccc1)SCc1ccccc1 (centres undefined)
inactive: [1] 3.9% | [2] -7.85% | [3] -20.4% | [4] -4.8% | [5] -6.2% | [6] -12.6%

COC1OC(CI)C(OC(=O)c2ccccc2)C(OC(=O)c2ccccc2)C1OC(=O)c1ccccc1 (centres undefined)
inactive: [1] 10.8% | [2] 21.4% | [3] 10.2% | [4] 15.2% | [5] 36.1% | [6] 33.5%

O=C(N/C(=C\c1cc(Cl)ccc1Cl)c1nc2ccccc2[nH]1)c1ccccc1
inactive: [1] 50.2% | [2] 8.65% | [3] 31.9% | [4] 25% | [5] 43.9% | [6] 42.3%

CC(=Nc1cccc(C(F)(F)F)c1)c1c(O)cc(C)oc1=O
inactive: [1] 9.25% | [2] 14.8% | [3] 24.9% | [4] 11.7% | [5] 28.2% | [6] 35.1%

CC(=O)Nc1cc2cc(Br)ccc2oc1=O
inactive: [1] 28.9% | [2] 33.4% | [3] 18.9% | [4] 40% | [5] 50.1% | [6] 36.3%

N#CCN1c2ccccc2CCC1Cl (centres undefined)
inactive: [1] -10.9% | [2] -17.6% | [3] -5.05% | [4] -7.45% | [5] 11.2% | [6] 12.4%

Oc1ccc2nccnc2c1
inactive: [1] 10.1% | [2] 1.6% | [3] 10.2% | [4] -1.6% | [5] 3.6% | [6] 13.1%

CC1C(C(=O)NCC(c2ccccc2)c2ccccc2)CC2CCCCN21 (centres undefined)
inactive: [1] -15.5% | [2] -4.75% | [3] 13.2% | [4] -9.2% | [5] 11.2% | [6] 25.9%

CNc1c(F)cc(C(=O)O)cc1F
inactive: [1] -8.35% | [2] 4.5% | [3] -0.25% | [4] -16.4% | [5] -32.6% | [6] 2.15%

Cc1nnnn1-c1ccc2ccccc2c1
inactive: [1] -24.8% | [2] -24% | [3] -6.8% | [4] -20.6% | [5] -0.05% | [6] 4.45%

CC(=O)OC(C)CCl (centres undefined)
inactive: [1] -27.6% | [2] -48.1% | [3] -34% | [4] 2.6% | [5] -17.7% | [6] -14.2%

CC1CNC(C)(C)O1 (centres undefined)
inactive: [1] 36.5% | [2] 10.9% | [3] 18.9% | [4] 23.6% | [5] 11.6% | [6] 29.4%

Cc1ccc([N+](=O)[O-])cc1NC(=O)NCCO
inactive: [1] 1.15% | [2] 1.6% | [3] -6.3% | [4] -71% | [5] 1% | [6] -1.75%

COP(=O)(OC)C(NC(=O)C(F)(F)F)(c1ccccc1)C(F)(F)F (centres undefined)
inactive: [1] -28.1% | [2] -7.25% | [3] -37.2% | [4] -8% | [5] -16.9% | [6] -28.7%

Oc1ccc(Cl)cc1CN1CCOCC1
inactive: [1] 31.3% | [2] 11.6% | [3] 36.1% | [4] 21.5% | [5] 13.3% | [6] 34.5%

Nc1nnc(Sc2n[nH]c(=O)[nH]c2=O)s1
inactive: [1] -8.8% | [2] -2.6% | [3] -14.3% | [4] -0.2% | [5] -4.9% | [6] -8.05%

C(=C\C(Sc1ccccc1)c1ccccc1)/NNC1=NC(c2ccccc2)C(c2ccccc2)=NN1 (centres undefined)
inactive: [1] -22.4% | [2] -8.6% | [3] -42.8% | [4] -4.35% | [5] -19.9% | [6] -3.55%

CCOC(=O)c1cc2c(nc1N)C(=O)CCC2
inactive: [1] -0.1% | [2] 6.25% | [3] 34.2% | [4] 16.9% | [5] 30.9% | [6] -30.9%

CC(=O)/C(C)=C\C1C(C)=CCCC1(C)C (centres undefined)
inactive: [1] -4.5% | [2] -33.4% | [3] -27.8% | [4] -23.3% | [5] -14.8% | [6] -5.85%

O=C1CSc2nc3ccc(Br)cc3c(=O)n21
inactive: [1] 16% | [2] 9.1% | [3] 11.2% | [4] -19.4% | [5] 18.6% | [6] 20.9%

CCC1C(C#N)=C(O)NC(O)=C1C#N
inactive: [1] 25.8% | [2] 6.1% | [3] 11.8% | [4] 8.6% | [5] 19.2% | [6] -1.65%

CN(CN(C)/N=C/c1ccc(Cl)cc1)/N=C/c1ccc(Cl)cc1
inactive: [1] 1.05% | [2] 11.6% | [3] 7.95% | [4] 12.8% | [5] -4.8% | [6] 10.1%

Clc1nc2ccccc2s1
inactive: [1] -32.4% | [2] -5.2% | [3] -24.8% | [4] -38% | [5] -21.1% | [6] 3.2%

CCc1cc2c(oc3cc(C)ccc32)c(=O)n1C
inactive: [1] -12.4% | [2] -7.7% | [3] -13.8% | [4] 13.5% | [5] -14.2% | [6] -8.75%

CC(=O)NCCCCCC(=O)O
inactive: [1] 38.9% | [2] 2.45% | [3] 11.9% | [4] 10.7% | [5] -2.65% | [6] 20.7%

COc1ccc2nc3cc(Cl)ccc3c(NC(C)CCCN(C)C)c2n1 (centres undefined)
inactive: [1] 44.8% | [2] 42.8% | [3] 64.2% | [4] 31.2% | [5] 46.3% | [6] 65%

CCCCOc1ccc(Nc2c(C(=O)OCC)cnc3cc4c(cc23)OCO4)cc1
inactive: [1] -3.3% | [2] -9% | [3] -0.25% | [4] 8.2% | [5] -3.45% | [6] -9.4%

O=[N+]([O-])c1ccc(SN2CCCCC2CC2CCCCC2)c([N+](=O)[O-])c1 (centres undefined)
inactive: [1] 19.9% | [2] -4.6% | [3] -18.9% | [4] -2.25% | [5] 1.3% | [6] 3.1%

NC(=O)NC1CCCCCCC1
inactive: [1] 5.95% | [2] -14.9% | [3] 1.05% | [4] -7.45% | [5] 4.75% | [6] 0.3%

O=C(CCl)OCCCc1ccccc1
inactive: [1] -10.6% | [2] 44.2% | [3] 49.6% | [4] -6.3% | [5] 17% | [6] 36%

COc1ccc(S(=O)(=O)O)cc1NC(=O)CC(=O)c1cccc([N+](=O)[O-])c1
inactive: [1] -5.5% | [2] -18% | [3] 9.2% | [4] 9.05% | [5] -12% | [6] -15.9%

O=C(NCCCl)NCc1cccc2c1CCCC2
inactive: [1] -12.5% | [2] 9.75% | [3] -3.85% | [4] -26.4% | [5] -3.1% | [6] -24.2%

COc1cc(NS(C)(=O)=O)ccc1Nc1c2ccc(N(C)C)cc2nc2cc(N(C)C)ccc12
inactive: [1] 29.1% | [2] -4.8% | [3] 1.05% | [4] 6.7% | [5] -8.6% | [6] -9.85%
